# PubChem BioAssay (NCI)
# Compounds without any hit were thinned out: in the full panel of roughly 83,000, 20% have a hit.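 Growth was measured after 48 h exposure to one concentration of compound in 96-well plates. Values under 10 count as active.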 Values without a mark were called inactive. Activity calls are given as the source filed them.
# Legend:
# Test in all cases: NCI-60 one-dose screen, 48 h (100 = growth as untreated, 0 = no growth, -100 = all killed)
# Conditions in all cases: 10 µM
# [1] = tested on: NCI-H23 lung
# [2] = tested on: HOP-62 NSCLC
# [3] = tested on: NCI-H460 lung
# [4] = tested on: HOP-92 NSCLC
# [5] = tested on: NCI-H522 lung
# [6] = tested on: A549/ATCC NSCLC
# [7] = tested on: 786-0 renal
# [8] = tested on: COLO 205 colon
# [9] = tested on: NCI-H322M lung
# [10] = tested on: NCI-H226 lung
SMILES,growth [1],growth [2],growth [3],growth [4],growth [5],growth [6],growth [7],growth [8],growth [9],growth [10]
COc1cc2cc(Oc3ccc(NC(=O)Nc4cccc(C(F)(F)F)c4)cc3)c(C)nc2cc1OC,6.78% (active),25%,2.68% (active),-29.5% (active),-17.4% (active),3.09% (active),15.1%,-20.2% (active),–,–
Cc1cccc(N=Cc2ccccc2O)c1C,94.8%,103%,114%,97.3%,114%,88.2%,94.5%,106%,–,–
CN(C)CCN(Cc1ccccc1)c1ccc2ccccc2n1,97.6%,88.4%,96.9%,75.6%,96.7%,95.6%,93.9%,89.5%,–,–
COc1ccc(C(=O)N/N=C/c2cc(C(F)(F)F)ccc2Cl)cc1,81.3%,107%,99.8%,90.2%,82.1%,97.4%,104%,104%,–,–
COc1ccc2nc3cc(Cl)ccc3c(NCCCNCCO)c2c1,-21.7% (active),–,-8.13% (active),–,–,-26.2% (active),6.46% (active),–,-22.6% (active),–
CC(=O)[C@@]12O[C@](C)(c3ccccc3)O[C@@H]1CC1C3CCC4=CC(=O)CC[C@]4(C)C3CC[C@@]12C (stereo partly specified),54.4%,–,68.4%,76.2%,–,70.7%,67.9%,81.7%,–,–
COc1cc2c(Nc3ccc(S(N)(=O)=O)cc3)ncnc2c(OC)c1OC,96.7%,92.3%,105%,85.9%,89.4%,102%,121%,89.2%,–,–
Cc1ccc(/C=C2/C(=O)N(C)c3ccc(S(=O)(=O)Nc4ccc(C(C)(C)C)cc4)cc32)s1,67%,24.8%,98%,79.2%,75.5%,68.5%,67.4%,86.5%,–,–
O=C(Nc1cc(Cl)cc2c1-c1ccc(Cl)cc1C2O)C(Cl)Cl (stereo unspecified),79.5%,83.3%,35.9%,77.1%,84.2%,74.5%,98.4%,94.2%,–,–
COc1ccc2c(c1)CC=C1[C@@H]2CC[C@]2(C)C(=O)/C(=N/O)C[C@@H]12,102%,88.5%,101%,96.5%,102%,99.4%,90.3%,103%,–,–
COc1ccc(NC(=O)C2CC3C=CC2C3)c([N+](=O)[O-])c1 (stereo unspecified),–,100%,107%,81.9%,94.9%,93.8%,123%,115%,–,96.1%
O=C(/C=C/C=C/c1c(C2CC2)nc2ccccc2c1-c1ccc(F)cc1)c1cccs1,–,24.2%,-7.38% (active),9.27% (active),2.39% (active),20.6%,19.6%,-55% (active),–,-53.6% (active)
CN1CCc2c(sc3nc4n(-c5ccc(Cl)cc5)cnn4c(=O)c23)C1,–,–,124%,–,94.1%,88.2%,96.4%,97.7%,–,92.2%
CN(C)CCCN1c2ccccc2CCc2ccc(Cl)cc21,–,–,79.4%,–,–,72.4%,71.3%,-11.9% (active),–,–
CSc1nc(S(C)(=O)=O)nc2[nH]c(=O)[nH]c12,–,98.2%,116%,97.5%,–,106%,107%,106%,–,101%
COc1cc(-c2nn(-c3cccc(NC(=O)NCCNC(=O)c4ccccc4)c3)cc2-c2ccncc2)ccc1Cl,–,26.4%,13.5%,-0.717% (active),0.745% (active),24.2%,-50.6% (active),2.08% (active),–,9.31% (active)
CC[N+](CC)=c1ccc2nc3c(cc(NCc4ccccc4)c4ccccc43)oc-2c1,–,-99.6% (active),-66.4% (active),-7.03% (active),-82.3% (active),-90.2% (active),-62.7% (active),-89.4% (active),–,-34.4% (active)
CS(=O)(=O)c1nccc(-c2c(-c3cccc(OCCN4CCOCC4)c3)nc3sccn23)n1,–,76.9%,101%,27.9%,-63.3% (active),94.5%,90.6%,97.9%,–,83.9%
O=[N+]([O-])c1cc(Cl)cc(Cl)c1O,–,91.5%,105%,105%,82.3%,97.4%,99.9%,108%,–,–
O=C(CCn1cnc2c(cc(-c3ccccc3)n2-c2ccccc2)c1=O)Nc1ccc(F)cc1,–,13%,80.4%,34.2%,55%,70.9%,62.7%,103%,–,106%
Cn1c2ccccc2c2c3[nH][nH]c(=O)c3c3c4ccccc4[nH]c3c21,–,–,-28.2% (active),–,–,56.9%,23%,59%,–,65.8%
COc1cc(-c2csc(NC(=O)Nc3cc(C(F)(F)F)cc(C(F)(F)F)c3)n2)cc(OC)c1OC,–,13.1%,10.9%,-25.9% (active),-14.6% (active),11.9%,13.4%,0.569% (active),–,24.8%
Clc1ccc(/C=C2\CCCC3C2=Nc2ccccc2NC3c2ccc(Cl)cc2)cc1 (stereo unspecified),–,122%,94.3%,60.6%,20%,78.5%,114%,68.2%,–,100%
C=C(NC(=O)C(=C)NC(=O)c1csc(C2=NC3c4csc(n4)C4NC(=O)c5csc(n5)C(C(C)(O)C(C)O)NC(=O)C5CSC(=N5)C(=CC)NC(=O)C(C(C)O)NC(=O)c5csc(n5)C3(CC2)NC(=O)C(C)NC(=O)C(=C)NC(=O)C(C)NC(=O)C(C(C)CC)NC2C=Cc3c(C(C)O)cc(nc3C2O)C(=O)OC4C)n1)C(N)=O (stereo unspecified),–,–,66.2%,16.2%,–,72.2%,8.49% (active),-14.3% (active),–,–
COc1ccc(C2=Cn3c(CCC(=O)c4nc5ccccc5[nH]4)nnc3SC2)cc1,–,93.7%,101%,77.5%,98.6%,106%,104%,123%,–,89.3%
